Source: the supplement of paper PMC10849652
About 7,900 targets were measured; listed, in parts, are those with a hit and a random draw of the rest. About 0.6% of all pairs of compound and target were hits. Unmarked numbers belong to inactive results.

Experiments:
Test in all cases: log2 fold change, soluble protein after heating vs DMSO (PISA); higher = thermal stabilisation; K562 cells, 10 uM, 30 min; active = over 0.2 and 3.5 SD of the protein, either way, in both replicates (recomputed)
[1] = compound: CS(=O)(=O)c1ccc(-c2cnc(N)c(C(=O)Nc3ccccc3)n2)cc1
Procedure, shortened: (§1)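 Aliquots of K562 cells (2×10^6 cells/mL) treated with 10 μM compound for 30 min were heated for 3 min over 48°C-58°C. After pooling and extraction in PBS with 0.5% NP-40 at 4°C, soluble protein from a 21,000xg, 90 min spin was quantified by TMTpro 16plex LC-MS/MS with channel sums equalised. Thermal stability is expressed against control samples, from duplicates, as a log2 fold change.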

[2] = compound: C[C@@H]1COCCN1C2=NC(=NC(=C2)C3(CC3)S(=O)(=O)C)C4=C5C=CNC5=CC=C4
Procedure, shortened: as §1

[3] = compound: C[C@H](C1=CC=C(C=C1)C(=O)NC2=C3C=CNC3=NC=C2)N
Procedure, shortened: as §1

gandotinib = compound: Cc1cc(Nc2cc(CN3CCOCC3)c3nc(C)c(Cc4ccc(Cl)cc4F)n3n2)n[nH]1 [gandotinib]
Procedure, shortened: as §1

tozasertib = compound: Cc1cc(Nc2cc(N3CCN(C)CC3)nc(Sc3ccc(NC(=O)C4CC4)cc3)n2)n[nH]1 [tozasertib]
Procedure, shortened: as §1

bafetinib = compound: Cc1ccc(NC(=O)c2ccc(CN3CC[C@H](N(C)C)C3)c(C(F)(F)F)c2)cc1Nc1nccc(-c2cncnc2)n1 [bafetinib]
Procedure, shortened: as §1

[4] = compound: Cc1cccc(CC(=O)N2CCc3c2ccc(-c2cn(C)c4ncnc(N)c24)c3F)n1
Procedure, shortened: as §1

nilotinib = compound: Cc1cn(-c2cc(NC(=O)c3ccc(C)c(Nc4nccc(-c5cccnc5)n4)c3)cc(C(F)(F)F)c2)cn1 [nilotinib]
Procedure, shortened: as §1

[5] = compound: Cc1nc(Nc2n[nH]c3c2CN(C(=O)N[C@H](CN(C)C)c2ccccc2)C3(C)C)c2sccc2n1
Procedure, shortened: as §1

[6] = compound: Cc1ncc(-c2ccnc(Nc3ccc(S(C)(=O)=O)cc3)n2)n1C(C)C
Procedure, shortened: as §1

[7] = compound: Cn1cc(-c2ccc3c(c2)CCN3C(=O)Cc2cccc(C(F)(F)F)c2)c2c(N)ncnc21
Procedure, shortened: as §1

mubritinib = compound: FC(F)(F)c1ccc(/C=C/c2nc(COc3ccc(CCCCn4ccnn4)cc3)co2)cc1 [mubritinib]
Procedure, shortened: as §1

tipifarnib = compound: Cn1cncc1[C@@](N)(c1ccc(Cl)cc1)c1ccc2c(c1)c(-c1cccc(Cl)c1)cc(=O)n2C [tipifarnib]
Procedure, shortened: as §1

duvelisib = compound: C[C@H](Nc1ncnc2nc[nH]c12)c1cc2cccc(Cl)c2c(=O)n1-c1ccccc1 [duvelisib]
Procedure, shortened: as §1

[8] = compound: Cc1cc(SCc2sc(-c3ccc(C(F)(F)F)cc3)nc2C)ccc1OCC(=O)O
Procedure, shortened: as §1

ispinesib = compound: Cc1ccc(C(=O)N(CCCN)[C@@H](c2nc3cc(Cl)ccc3c(=O)n2Cc2ccccc2)C(C)C)cc1 [ispinesib]
Procedure, shortened: as §1

dasatinib = compound: Cc1nc(Nc2ncc(C(=O)Nc3c(C)cccc3Cl)s2)cc(N2CCN(CCO)CC2)n1 [dasatinib]
Procedure, shortened: as §1

[9] = compound: Cn1cc(-c2ccc3nnc(C(F)(F)c4ccc5ncccc5c4)n3n2)cn1
Procedure, shortened: as §1

crizotinib = compound: C[C@@H](Oc1cc(-c2cnn(C3CCNCC3)c2)cnc1N)c1c(Cl)ccc(F)c1Cl [crizotinib]
Procedure, shortened: as §1

doramapimod = compound: Cc1ccc(-n2nc(C(C)(C)C)cc2NC(=O)Nc2ccc(OCCN3CCOCC3)c3ccccc23)cc1 [doramapimod]
Procedure, shortened: as §1

UniProt A1X283, sequence (A1X283 whole entry, looked up): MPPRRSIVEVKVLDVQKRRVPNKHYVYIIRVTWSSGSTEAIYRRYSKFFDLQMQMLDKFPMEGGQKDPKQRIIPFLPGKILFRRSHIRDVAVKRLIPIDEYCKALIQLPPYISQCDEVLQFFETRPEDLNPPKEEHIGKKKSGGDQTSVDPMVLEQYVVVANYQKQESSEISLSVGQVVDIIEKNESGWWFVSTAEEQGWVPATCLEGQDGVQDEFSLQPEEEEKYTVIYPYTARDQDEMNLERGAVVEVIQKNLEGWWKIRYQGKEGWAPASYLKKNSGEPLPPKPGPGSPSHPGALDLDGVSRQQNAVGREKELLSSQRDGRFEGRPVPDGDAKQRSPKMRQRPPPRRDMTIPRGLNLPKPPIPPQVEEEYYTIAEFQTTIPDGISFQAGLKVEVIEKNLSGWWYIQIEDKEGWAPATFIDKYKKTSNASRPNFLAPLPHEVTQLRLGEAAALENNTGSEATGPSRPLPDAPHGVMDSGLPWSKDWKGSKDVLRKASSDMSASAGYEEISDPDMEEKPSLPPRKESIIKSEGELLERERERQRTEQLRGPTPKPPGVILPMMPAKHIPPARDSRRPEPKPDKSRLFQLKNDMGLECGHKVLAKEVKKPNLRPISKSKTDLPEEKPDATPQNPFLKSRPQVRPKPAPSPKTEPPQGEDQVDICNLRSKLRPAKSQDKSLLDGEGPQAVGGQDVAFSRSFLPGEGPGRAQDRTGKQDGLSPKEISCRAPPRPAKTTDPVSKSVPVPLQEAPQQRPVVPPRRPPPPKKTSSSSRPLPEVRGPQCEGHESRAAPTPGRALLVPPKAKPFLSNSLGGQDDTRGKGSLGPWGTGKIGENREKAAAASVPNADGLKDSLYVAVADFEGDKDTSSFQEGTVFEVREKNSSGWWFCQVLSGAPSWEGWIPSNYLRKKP
UniProt A6NEQ0, sequence (A6NEQ0 whole entry, looked up): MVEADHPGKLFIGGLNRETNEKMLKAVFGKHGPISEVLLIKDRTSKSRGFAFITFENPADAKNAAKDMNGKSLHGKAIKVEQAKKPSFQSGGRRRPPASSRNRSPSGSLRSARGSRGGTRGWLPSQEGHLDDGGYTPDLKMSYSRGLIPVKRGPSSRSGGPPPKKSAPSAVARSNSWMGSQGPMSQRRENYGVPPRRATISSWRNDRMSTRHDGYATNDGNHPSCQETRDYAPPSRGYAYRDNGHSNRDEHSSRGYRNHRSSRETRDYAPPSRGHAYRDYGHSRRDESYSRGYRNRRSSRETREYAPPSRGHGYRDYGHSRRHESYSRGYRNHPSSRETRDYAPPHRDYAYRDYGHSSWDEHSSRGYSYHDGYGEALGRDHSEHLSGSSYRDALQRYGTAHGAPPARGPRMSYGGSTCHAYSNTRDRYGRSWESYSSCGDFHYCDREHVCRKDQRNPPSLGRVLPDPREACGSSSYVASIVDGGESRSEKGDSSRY
UniProt Q96EU6, sequence (Q96EU6 whole entry, looked up): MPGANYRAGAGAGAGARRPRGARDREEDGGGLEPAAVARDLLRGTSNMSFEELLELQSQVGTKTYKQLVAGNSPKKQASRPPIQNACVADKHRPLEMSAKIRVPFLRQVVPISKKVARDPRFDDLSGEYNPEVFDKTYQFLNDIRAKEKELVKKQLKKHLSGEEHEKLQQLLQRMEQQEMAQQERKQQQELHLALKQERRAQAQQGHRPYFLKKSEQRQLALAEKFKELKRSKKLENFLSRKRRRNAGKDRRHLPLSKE
UniProt Q9NRX5, sequence (Q9NRX5 whole entry, looked up): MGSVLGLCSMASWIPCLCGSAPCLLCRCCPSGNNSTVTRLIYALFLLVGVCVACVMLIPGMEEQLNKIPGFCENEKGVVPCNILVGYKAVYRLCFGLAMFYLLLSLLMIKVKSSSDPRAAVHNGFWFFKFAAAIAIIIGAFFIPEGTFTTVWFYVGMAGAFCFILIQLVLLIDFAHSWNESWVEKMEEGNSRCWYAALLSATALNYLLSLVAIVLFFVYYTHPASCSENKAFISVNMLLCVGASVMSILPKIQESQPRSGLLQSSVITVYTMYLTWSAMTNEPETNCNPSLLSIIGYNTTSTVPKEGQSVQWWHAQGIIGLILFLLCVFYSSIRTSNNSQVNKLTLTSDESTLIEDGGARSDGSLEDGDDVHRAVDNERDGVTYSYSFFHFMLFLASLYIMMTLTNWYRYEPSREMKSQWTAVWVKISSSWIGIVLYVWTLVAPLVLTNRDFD
UniProt O75582, sequence (O75582 whole entry, looked up): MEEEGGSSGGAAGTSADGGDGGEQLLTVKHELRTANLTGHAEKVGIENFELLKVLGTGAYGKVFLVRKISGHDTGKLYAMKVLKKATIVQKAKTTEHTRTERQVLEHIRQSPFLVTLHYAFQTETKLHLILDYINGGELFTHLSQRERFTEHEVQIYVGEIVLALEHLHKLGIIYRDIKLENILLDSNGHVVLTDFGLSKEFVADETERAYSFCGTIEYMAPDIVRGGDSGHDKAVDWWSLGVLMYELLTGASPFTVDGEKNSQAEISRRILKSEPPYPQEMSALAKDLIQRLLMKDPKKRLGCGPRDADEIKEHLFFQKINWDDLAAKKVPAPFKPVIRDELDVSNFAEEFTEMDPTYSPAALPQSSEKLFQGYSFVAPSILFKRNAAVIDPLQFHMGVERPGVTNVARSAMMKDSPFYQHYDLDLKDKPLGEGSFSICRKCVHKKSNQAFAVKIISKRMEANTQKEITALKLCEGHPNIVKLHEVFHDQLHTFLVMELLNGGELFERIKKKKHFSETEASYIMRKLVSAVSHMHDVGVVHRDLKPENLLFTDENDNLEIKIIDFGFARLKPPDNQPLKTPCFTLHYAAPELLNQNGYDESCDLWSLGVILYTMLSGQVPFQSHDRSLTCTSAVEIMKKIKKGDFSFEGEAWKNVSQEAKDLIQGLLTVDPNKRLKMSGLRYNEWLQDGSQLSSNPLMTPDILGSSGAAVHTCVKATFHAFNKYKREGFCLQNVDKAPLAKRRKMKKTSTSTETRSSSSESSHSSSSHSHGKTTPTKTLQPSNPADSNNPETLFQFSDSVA
UniProt P60903, sequence (P60903 whole entry, looked up): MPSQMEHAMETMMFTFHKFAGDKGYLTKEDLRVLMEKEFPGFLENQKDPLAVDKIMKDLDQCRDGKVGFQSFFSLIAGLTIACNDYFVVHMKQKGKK
UniProt P78332, sequence (P78332 whole entry, looked up): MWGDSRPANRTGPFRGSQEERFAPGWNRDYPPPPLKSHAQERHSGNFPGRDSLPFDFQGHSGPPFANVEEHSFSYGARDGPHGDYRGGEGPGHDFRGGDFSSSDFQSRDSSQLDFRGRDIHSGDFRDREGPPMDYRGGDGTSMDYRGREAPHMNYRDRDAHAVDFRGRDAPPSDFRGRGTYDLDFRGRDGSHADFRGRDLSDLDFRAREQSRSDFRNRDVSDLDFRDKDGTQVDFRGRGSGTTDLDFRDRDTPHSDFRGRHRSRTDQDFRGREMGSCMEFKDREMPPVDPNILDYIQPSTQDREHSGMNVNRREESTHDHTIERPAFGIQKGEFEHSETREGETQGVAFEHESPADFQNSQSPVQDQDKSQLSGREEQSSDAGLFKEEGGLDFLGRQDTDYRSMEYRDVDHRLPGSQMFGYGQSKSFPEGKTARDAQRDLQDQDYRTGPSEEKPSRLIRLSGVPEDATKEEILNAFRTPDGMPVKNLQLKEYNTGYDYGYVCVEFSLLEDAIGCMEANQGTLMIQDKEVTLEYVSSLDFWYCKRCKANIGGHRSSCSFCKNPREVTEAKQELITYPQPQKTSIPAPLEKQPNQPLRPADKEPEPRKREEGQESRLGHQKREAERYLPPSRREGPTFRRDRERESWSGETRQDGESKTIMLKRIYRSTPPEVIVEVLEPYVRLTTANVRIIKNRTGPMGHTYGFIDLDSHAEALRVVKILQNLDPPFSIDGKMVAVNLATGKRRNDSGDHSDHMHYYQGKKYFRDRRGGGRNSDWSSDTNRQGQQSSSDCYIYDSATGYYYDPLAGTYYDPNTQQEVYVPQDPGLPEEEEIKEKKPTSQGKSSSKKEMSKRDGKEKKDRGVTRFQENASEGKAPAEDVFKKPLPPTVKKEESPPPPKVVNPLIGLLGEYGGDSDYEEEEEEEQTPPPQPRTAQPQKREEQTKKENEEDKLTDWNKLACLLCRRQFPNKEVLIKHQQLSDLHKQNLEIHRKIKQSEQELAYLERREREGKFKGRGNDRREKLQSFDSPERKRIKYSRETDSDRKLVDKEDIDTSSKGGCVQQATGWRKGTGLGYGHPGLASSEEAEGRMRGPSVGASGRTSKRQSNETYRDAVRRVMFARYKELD
UniProt O00560, sequence (O00560 whole entry, looked up): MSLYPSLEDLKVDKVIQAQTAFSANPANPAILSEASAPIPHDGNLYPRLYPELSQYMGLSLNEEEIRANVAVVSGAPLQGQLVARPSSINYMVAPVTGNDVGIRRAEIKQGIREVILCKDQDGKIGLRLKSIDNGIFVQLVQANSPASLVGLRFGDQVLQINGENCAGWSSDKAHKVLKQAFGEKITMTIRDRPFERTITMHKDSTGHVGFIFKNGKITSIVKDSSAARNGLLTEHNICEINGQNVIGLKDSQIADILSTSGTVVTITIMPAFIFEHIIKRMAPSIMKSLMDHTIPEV
UniProt Q86X27, sequence (Q86X27 whole entry, looked up): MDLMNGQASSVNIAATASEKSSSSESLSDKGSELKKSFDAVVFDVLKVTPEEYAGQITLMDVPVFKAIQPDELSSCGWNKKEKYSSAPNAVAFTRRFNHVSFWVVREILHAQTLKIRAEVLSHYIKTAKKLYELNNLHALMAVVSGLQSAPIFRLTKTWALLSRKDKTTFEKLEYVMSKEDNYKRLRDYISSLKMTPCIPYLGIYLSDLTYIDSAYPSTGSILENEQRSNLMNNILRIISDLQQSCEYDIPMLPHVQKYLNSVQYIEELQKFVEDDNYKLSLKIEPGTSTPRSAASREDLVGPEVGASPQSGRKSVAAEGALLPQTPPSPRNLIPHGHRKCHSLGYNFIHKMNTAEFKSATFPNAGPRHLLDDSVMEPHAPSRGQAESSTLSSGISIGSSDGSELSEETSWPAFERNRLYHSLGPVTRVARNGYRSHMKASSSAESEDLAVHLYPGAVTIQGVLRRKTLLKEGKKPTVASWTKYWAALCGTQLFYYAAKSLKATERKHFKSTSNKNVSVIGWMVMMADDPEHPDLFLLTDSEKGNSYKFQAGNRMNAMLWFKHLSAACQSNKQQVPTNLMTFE

| Target | log2 fold change [1] | log2 fold change [2] | log2 fold change [3] | log2 fold change (gandotinib) | log2 fold change (tozasertib) | log2 fold change (bafetinib) | log2 fold change [4] | log2 fold change (nilotinib) | log2 fold change [5] | log2 fold change [6] | log2 fold change [7] | log2 fold change (mubritinib) | log2 fold change (tipifarnib) | log2 fold change (duvelisib) | log2 fold change [8] | log2 fold change (ispinesib) | log2 fold change (dasatinib) | log2 fold change [9] | log2 fold change (crizotinib) | log2 fold change (doramapimod) |
| --- | --- | --- | --- | --- | --- | --- | --- | --- | --- | --- | --- | --- | --- | --- | --- | --- | --- | --- | --- | --- |
| SH3PXD2B (UniProt A1X283) | 0.002 | 0.246 | 0.055 | 0.077 | -0.1 | -0.954 (active) | -0.058 | -0.124 | 0.129 | -0.152 | 0.024 | 0 |  |  |  |  |  |  |  |  |
| RPS19 (UniProt M0R2L9) |  |  |  |  | -0.034 |  |  | 0.116 | 0 | -0.267 |  | 0.229 | -0.126 |  |  |  |  |  |  |  |
| SDCBP isoform 2 (UniProt O00560) | 0.093 | -0.108 |  | 0.058 | 0.045 | -0.298 | -0.066 | 0.108 | -0.219 | -0.205 |  | 0.033 | 0.109 | 0.019 | 0.069 | -0.185 | -0.083 | -0.085 |  |  |
| SIK3 (UniProt H0Y4E8) | -0.144 |  | 0.027 | 0.118 | -0.106 |  | -0.122 | -0.053 | -0.179 | 0.003 | -0.016 | -0.035 | 0.251 | 0.035 | -0.056 | 0.185 | -0.037 | 0 | 0.084 | -0.058 |
| RBM6 (UniProt P78332) | 0 |  | 0.013 | -0.043 | -0.094 |  | -0.048 | 0.062 | -0.109 | -0.194 | -0.052 | -0.072 | 0.028 | -0.154 | -0.183 |  | 0.025 |  | 0.148 | 0.032 |
| RRP36 (UniProt Q96EU6) | -0.115 | -0.645 | 0.271 | 0.182 | 0.031 | 0.428 | 0.054 | -0.007 | 0.203 | -0.011 | -0.319 | -0.132 | 0.208 | -0.16 | 0.022 | 0.043 | 0.164 | -0.016 |  |  |
| RPS6KA5 (UniProt O75582) |  | 0.045 |  |  |  |  |  |  |  |  |  | -0.171 | -0.07 |  |  | 0.018 |  | -0.098 | -0.393 | -0.016 |
| S100A10 (UniProt P60903) | -0.004 |  | 0.063 | 0.131 | 0.057 | -0.026 | -0.035 | 0.072 | -0.057 | -0.016 | 0.146 |  | 0.131 |  |  |  |  |  |  |  |
| SERINC1 (UniProt Q9NRX5) | 0.075 | 0.037 |  |  | 0.125 | -0.135 |  | 0.121 | 0.081 | -0.064 |  | 0.057 | -0.112 | 0.03 | -0.016 | -0.048 | -0.034 | 0.054 | -0.197 | 0.068 |
| RALGPS2 (UniProt Q86X27) |  | -0.199 | 0.222 | 0.08 | -0.112 | -0.072 | -0.001 |  |  |  | 0.043 | -0.198 |  | -0.117 | 0.106 |  | -0.011 |  | -0.237 | 0.289 |
| RPS3A (UniProt D6R9B6) | -0.014 |  |  |  | -0.134 |  |  |  |  |  |  |  |  | -0.015 | 0.069 |  | 0.155 |  |  |  |
| RNF220 isoform 3 (UniProt Q5VTB9) |  |  |  |  |  |  |  |  |  |  |  |  | -0.282 |  |  |  |  |  |  |  |
| RBMY1E (UniProt A6NEQ0) |  |  | -0.12 | -0.137 | 0.113 | -0.041 | 0.219 | 0.009 | -0.038 | 0.026 | 0.29 | 0.192 | -0.016 |  |  | -0.148 |  | -0.164 | -0.122 | -0.007 |
